Source: PubChem BioAssay AID463173 (ICCB-Longwood Screening Facility, Harvard Medical School, 2010)
Out of some 52,000 compounds screened, about 4,300 (8.3%) were called active. This excerpt belongs to a sample that is enriched for actives. A number with no mark means an inactive call. Cut-off read from the data, not from the text of the source: active = survival mostly below about 52% (no sharp cut-off); inactive = mostly above about 56%.

What follows are compounds tested on DeltatarO mutant (assay: S. aureus survival, RN4220 and DeltatarO strains – OD600, teichoic acid synthesis inhibitors, primary screen (AID 463173)). Details: S. aureus RN4220 wild type/DeltatarO growth, OD600, 18 h, stronger effect = lower value, screened at 18.75 µg/mL (by protocol).

Compound | survival
Cc1oc(-c2ccc(Cl)cc2)nc1CN1CCCC(C(=O)NCCc2ccccc2)C1 (stereo not given) | 44% (active)
CC(=O)Nc1ccc(NC(=O)CSc2nc3ccccc3nc2N2CCC(C)CC2)cc1 | 75%
COc1ccc(OCC(=O)Nc2ccc(N3CCN(S(C)(=O)=O)CC3)cc2)cc1 | 97%
COc1ccc2nc(N(Cc3cccnc3)C(=O)c3ccc(Cl)cc3)sc2c1 | 89%
COc1ccc(C2CC(=O)N(Cc3ccc(F)cc3)c3ccccc3S2)cc1 (stereo not given) | 28% (active)
O=c1cc(Nc2cccc(Br)c2)[nH]c(=O)[nH]1 | 68%
Cc1ccc2occ(CC(=O)Nc3ccc(S(=O)(=O)N4CCC(C)CC4)cc3)c2c1 | 55% (active)
COc1ccc(Cl)cc1C(=O)N1CCCC1 | 100%
CCOc1ccc(CCNC(=O)c2cnc3sc(N4CCC(C)CC4)nn3c2=O)cc1 | 84%
Cc1ccc(OCCn2nnc3sc4c(c3c2=O)CCC(C)C4)cc1 (stereo not given) | 54%
CCCc1ccc(C2Sc3ccccc3NC3=C2C(=O)c2ccccc23)cc1 (stereo not given) | 94%
COC(=O)c1cc2c(ccn2-c2ccc(F)cc2)n1CC(=O)N1CCCCC1 | 97%
Cc1cccc(CNC(=O)c2ccc3c(c2)N(C)CCS3)c1 | 65%
CCOc1ccccc1NC(=O)c1cc2cc3cc(C)ccc3nc2s1 | 91%
Cc1ccc2nc(NC(=O)c3nc(SCc4ccccc4C)ncc3Cl)sc2c1 | 98%
COc1ccc(-n2ccnc(NCCc3ccccc3)c2=O)cc1OC | 102%
COc1ccccc1NS(=O)(=O)c1cn(C)c(C)n1 | 37% (active)
Cc1ccc2c(=O)cc(C(=O)Nc3sc4c(c3C(=O)NCC3CCCO3)CCCC4)oc2c1C (stereo not given) | 85%
O=C(Nc1nnc(C(F)(F)F)s1)c1ccccc1 | 24% (active)
CCOC(=O)c1sc(NC(=O)C2c3ccccc3Oc3ccccc32)c(C#N)c1C | 72%
CCOc1ccc(Nc2c(S(=O)(=O)c3ccc(C)cc3)cnc3ccc(F)cc23)cc1 | 64%
COc1cc(OC)cc(C(=O)Nc2ccc(-c3nc4ccccc4s3)c(C)c2)c1 | 117%
Cc1ccc(NC(=O)c2sc3ncn(Cc4cccc(F)c4)c(=O)c3c2C)c(Br)c1 | 87%

Compound | survival
Cc1nn(CC(=O)Nc2cc(F)ccc2F)c(=O)c2cccn12 | 94%
Cc1ccc(NS(=O)(=O)c2c(C)nc3sc(C)cn3c2=O)c(C)c1 | 83%
COc1cccc(C(=O)Nc2ccc3nc(SCC(=O)N4CCc5ccccc54)sc3c2)c1 | 59%
Cc1ccc(-c2noc(-c3nnn(CC(=O)Nc4ccc(C)cc4Cl)c3N)n2)cc1 | 83%
CCOC(=O)c1sc2ccccc2c1S(=O)(=O)Nc1ccc(OC)c(Cl)c1 | 89%
CCC(NC(C)=O)c1ccccc1 (stereo not given) | 71%
Cc1nc2cc3ccccc3cc2c(=O)[nH]1 | 47% (active)
CCN(CC)c1ccc2cc(-c3nc(-c4ccc(Cl)cc4Cl)cs3)c(=O)oc2c1 | 37% (active)
Cc1ccccc1NC(=O)c1c(NC(=O)Cc2ccccc2)sc2c1CCC2 | 29% (active)
CCOC(=O)c1ccccc1NC(=O)N1CCC(CN2CCCCC2)CC1 | 83%
COc1ccccc1OCCCCn1c(C2CC(=O)N(c3ccccc3Cl)C2)nc2ccccc21 (stereo not given) | 61%
O=C(CN1C(=O)COc2ccc(Cl)cc21)Nc1ccc(F)cc1 | 67%
CCOc1ccc(-c2nc(SCC(=O)c3ccccc3)n[nH]2)cc1 | 179%
CNC(=O)c1ccc(CN2CCc3ccccc3C2)cc1 | 100%
COc1cc(OC)c(NC(=O)Nc2ccccc2OCc2cc(=O)n3cc(C)ccc3n2)cc1Cl | 103%
NS(=O)(=O)c1ccc(NC(=O)c2csnn2)cc1 | 80%
Cc1ccccc1-c1noc(-c2nnn(-c3ccccc3C)c2N)n1 | 94%
Cc1ccc(S(=O)(=O)Nc2nc3n(n2)C(c2ccc(F)cc2)C=C(c2ccccc2)N3)cc1 (stereo not given) | 29% (active)
CCN(CC)N=Nc1ccc(S(=O)(=O)N2CCSC2C(=O)O)cc1 (stereo not given) | 103%
C=C(C)CSc1nc(-c2ccccc2)cc(-c2ccc(OC)cc2)c1C#N | 57%
CN(Cc1ccccc1)C(=O)C1CCN(S(C)(=O)=O)CC1 | 80%
CCOc1ccc(CN(CCc2ccc3c(c2)OCO3)Cc2cc(OC)c(OC)cc2OC)cc1 | 44%
CCOc1ccc2c(c1)NC(c1cccs1)=NC(c1ccc(F)cc1)=N2 | 50%

Compound | survival
O=C1CN(C(=O)COc2ccc(Cl)cc2Cl)C(c2ccccc2)c2cc(F)ccc2N1 (stereo not given) | 88%
O=C(NCCCN1CCN(c2ccccc2)CC1)c1nnc(Cc2c(F)cccc2Cl)o1 | 71%
Cc1ccc2c(c1)C(c1ccc(F)cc1)N(C(=O)c1ccc(S(=O)(=O)N3CCCCC3)cc1)CC(=O)N2 (stereo not given) | 178%
CCOc1ccccc1NC(=O)c1cc(S(=O)(=O)NC2CCCC2)ccc1F | 81%
O=S(=O)(Nc1cccc(-c2ccc(N3CCCC3)nn2)c1)c1ccc(F)c(C(F)(F)F)c1 | 71%
Cc1c(-c2nsc(NC(=O)c3ccccc3)n2)nnn1-c1ccc(C(F)(F)F)c(Cl)c1 | 86%
Cc1cc(C)c(NC(=O)CSc2nccn2Cc2ccco2)c(C)c1 | 76%
CCc1ccc(N(CC)C(=O)c2ccc3c(=O)n4c(nc3c2)CCCCC4)cc1 | 86%
Cc1cc(C)cc(NC(=O)Nc2cccs2)c1 | 26% (active)
CCOC(=O)c1cc(-c2ccccc2)n(-c2cccc(C(=O)Nc3ccc(OC)cc3)c2)c1C | 83%
COc1ccc(-c2nc3ccccc3s2)cc1NC(=O)c1ccccc1F | 151%
COc1c(Cl)cc(C(=O)Nc2cccc(-c3nc4ccccc4[nH]3)c2)cc1Cl | 15% (active)
CCCOc1ccc(CNC(=O)c2cc3ccccn3n2)cc1 | 116%
Cc1ccc(S(=O)(=O)N2CCc3cc(C(=O)Nc4ccc(C(F)(F)F)cc4)ccc32)cc1 | 63%
CCOC(=O)Cc1c(C(=O)OCC)nnc2c(-c3ccccc3)c(C)nn12 | 75%
CCOc1ccccc1NC(=O)Cn1c(=O)ccc2cc(S(=O)(=O)N3CCCC3)ccc21 | 0% (active)
CC(=O)N(Cc1cccnc1)c1nc2c(F)cc(F)cc2s1 | 89%
COc1ccc(OC)c(NC(=O)CSC2=Nc3ccccc3C3=NC(CCC(=O)NCCc4ccccc4)C(=O)N23)c1 (stereo not given) | 80%
Cc1cccc(NC(=O)CSc2nnc3scc(-c4ccccc4)n23)c1 | 40% (active)
Cc1ccc(C)c(N2CCN(S(=O)(=O)c3cnc(N)nc3)CC2)c1 | 86%
O=C(c1ccc(Cl)cc1)N1CCC(c2nc3ccccc3o2)CC1 | 79%
C=Cc1ccc(CN2C(=O)N(c3ccc(CC)cc3)S(=O)(=O)c3ccccc32)cc1 | 6% (active)
COc1ccccc1CNC(=O)Cn1c(=O)oc2cc(S(=O)(=O)N3CCC(C)CC3)ccc21 | 143%

Compound | survival
COc1ccc(CNC(=O)C(=O)NCC(c2ccco2)S(=O)(=O)c2ccc(C)cc2)cc1 (stereo not given) | 124%
Cc1ccc(NC(=O)C(Cc2ccccc2)NS(=O)(=O)c2cccs2)cc1Cl (stereo not given) | 90%
Cc1c(Cl)cccc1NC(=O)CN1C(=O)COc2ccc(S(=O)(=O)N3CCOCC3)cc21 | 88%
CC(C)CN(CCNC(=O)CCN1N=C(c2ccccc2)CCC1=O)CC(C)C | 84%
COC(=O)c1ccc([C@@H]2Nc3c(OC)ccc(C)c3[C@@H]3C=CC[C@@H]32)cc1 | 49%
CCn1cc(C(=O)Nc2ccc(C(C)C)cc2)c2cc(OC)c(OC)cc2c1=O | 63%
O=C1CN(C(=O)C2CCCCC2)C(c2ccccc2)c2cc(F)ccc2N1 (stereo not given) | 70%
O=C(Nc1ccc(Cl)c(-c2nc3cc(Cl)ccc3o2)c1)c1cc2ccccc2o1 | 70%
Cc1ccc(Nc2cc(=O)[nH]c(=O)[nH]2)cc1C | 72%
CCOc1ccc2oc(=O)cc(CN3CCN(C(=O)c4cccc(Cl)c4)CC3)c2c1 | 66%
CC(C(=O)Nc1cc(C(F)(F)F)ccc1Cl)n1nnc2sc3c(c2c1=O)CCCC3 (stereo not given) | 53% (active)
Cn1cc(S(=O)(=O)c2cccc(Cl)c2)c(=O)c2cc(F)c(N3CCN(c4ccccc4)CC3)cc21 | 6% (active)
c1ccc(CNCC2COc3ccccc3O2)cc1 (stereo not given) | 114%
Cc1ccc(Cn2c(SCc3ccc(C(=O)N4CCCCCC4)cc3)nc3ccncc32)cc1 | 71%
O=C(c1cccs1)N1CCC(Cc2ccccc2)CC1 | 86%
Cc1ccc(-n2cc(C(=O)OCc3ccc(Cl)cc3)c3ccccc3c2=O)cc1 | 67%
O=C(c1ccc(F)cc1)n1nc(-c2ccccc2)nc1NCc1ccco1 | 18% (active)
CCOc1ccccc1NC(=O)CSc1nnc(CC)c(CC)n1 | 73%
N#CCN(CC#N)C(=O)c1cc(-c2ccccc2)nc2ccccc12 | 89%
Cc1ccc(C2C=C(c3ccc(Cl)cc3)Nc3nc(NS(=O)(=O)c4ccccc4)nn32)cc1 (stereo not given) | 62%
COc1ccc(C(=O)c2cn(Cc3ccccc3OC)c3cc4c(cc3c2=O)OCO4)cc1 | 95%
